We go through 15 molecules from PubChem BioAssay (EPA / NIEHS).

Active and inactive are the calls of the source. Rule for the calls: active = hit-call score of the fitted dose curve at least 0.9, where 1 is the maximum; inactive = score below 0.9.

Read-out in experiment [1]: Interleukin-1 alpha (IL1a), IL1A (gene 3552)
Put plainly: BSK_BF4T_IL1a: BioMAP Diversity Plus: BF4T Assay for Interleukin-1 alpha (IL1a) Biomarker Activity (AID 2284264). Particulars: primary human bronchial epithelial cells with fibroblasts. In outline: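 Human bronchial epithelial cells co-cultured with dermal fibroblasts, dosed and read at 24 h. Secreted/surface IL-1α quantified by ELISA; gain-of-signal fitted relative to DMSO baseline. Parallel SRB total-protein staining tracked cytotoxicity.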

Read-out in experiment [2]: Decorin, DCN (gene 1634)
Nature of the experiment: BSK_MyoF_Decorin: BioMAP Diversity Plus: MyoF Assay for Decorin Biomarker Activity (AID 2284265). Conditions: primary human lung fibroblasts. In outline:
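ELISA readout of decorin, 24 h post-dosing; primary human lung fibroblast (MyoF) culture; gain-of-signal fit vs DMSO baseline.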

Read-out in experiment [3]: KRT18 (gene 3875)
Put plainly: BSK_BF4T_Keratin818: BioMAP Diversity Plus: BF4T Assay for Keratin 818 Biomarker Activity (AID 2284266). Particulars: primary human bronchial epithelial cells with fibroblasts. In outline:
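Co-culture of human bronchial epithelial cells and dermal fibroblasts, chemical exposure 24 h. Keratin 8/18 measured by ELISA; positive-direction fit vs DMSO. SRB total protein run in parallel cultures for cytotoxicity.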

Experiment [4] can be described thus: BSK_MyoF_SRB: Viability Assessment in the BioMAP Diversity Plus: MyoF Assay (AID 2284267).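 Note: total protein by SRB absorbance in parallel cultures as cytotoxicity measure.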 Particulars: primary human lung fibroblasts. The gist of the method:
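Human lung fibroblasts dosed with chemical and assessed 24 h later for overt cytotoxicity in parallel cultures. Total protein quantified by sulforhodamine B staining (0.1% SRB after 10% TCA fixation), read at 560 nm, analysed in positive direction versus DMSO baseline.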

Read-out in experiment [5]: Matrix Metallopeptidase 1 (MMP1), MMP1 (gene 4312)
Put plainly: BSK_MyoF_MMP1: BioMAP Diversity Plus: MyoF Assay for Matrix Metallopeptidase 1 (MMP1) Biomarker Activity (AID 2284268). Conditions: primary human lung fibroblasts. In outline: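 Cells: human lung fibroblasts. Exposure: 24 h chemical dosing. Detection: ELISA for MMP1. Analysis: upward fitting against DMSO negative control.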

Read-out in experiment [6]: TIMP metallopeptidase inhibitor 1 (TIMP1), TIMP1 (gene 7076)
Put plainly: BSK_MyoF_TIMP1: BioMAP Diversity Plus: MyoF Assay for TIMP metallopeptidase inhibitor 1 (TIMP1) Biomarker Activity (AID 2284269). Particulars: primary human lung fibroblasts. The gist of the method: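 Primary human lung fibroblasts, MyoF multiplex system; chemical exposure 24 h; TIMP-1 by ELISA; positive fitting direction vs DMSO control.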

Read-out in experiment [7]: Matrix Metallopeptidase 1 (MMP1), MMP1 (gene 4312)
Put plainly: BSK_BF4T_MMP1: BioMAP Diversity Plus: BF4T Assay for Matrix Metallopeptidase 1 (MMP1) Biomarker Activity (AID 2284270). Particulars: primary human bronchial epithelial cells with fibroblasts. In outline:
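Co-culture of human bronchial epithelial cells and dermal fibroblasts; MMP-1 levels measured by ELISA 24 hours after chemical dosing, relative to DMSO. Cytotoxicity checked in parallel cultures by SRB total-protein staining.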

Read-out in experiment [8]: Plasminogen Activator Inhibitor-1 (PAI1), SERPINE1 (gene 5054)
Put plainly: BSK_BF4T_PAI1: BioMAP Diversity Plus: BF4T Assay for Plasminogen Activator Inhibitor-1 (PAI1) Biomarker Activity (AID 2284273). Conditions: primary human bronchial epithelial cells with fibroblasts. The gist of the method: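 Co-culture of human bronchial epithelial cells and dermal fibroblasts exposed to compound for 24 h. PAI-1 measured by ELISA; activity fitted in positive direction versus DMSO. Parallel SRB staining assessed overt cytotoxicity.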

A short description of experiment [9]: BSK_BF4T_SRB: Viability Assessment in the BioMAP Diversity Plus: BF4T Assay (AID 2284274). Conditions: primary human bronchial epithelial cells with fibroblasts. In outline: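 Co-culture of human bronchial epithelial cells and dermal fibroblasts (BioMAP BF4T) exposed 24 h. Total protein by sulforhodamine B staining (0.1% SRB after 10% TCA fixation, 560 nm) in parallel cultures; fitted vs DMSO.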

Read-out in experiment [10]: Matrix Metallopeptidase 9 (MMP9), MMP9 (gene 4318)
Nature of the experiment: BSK_BF4T_MMP9: BioMAP Diversity Plus: BF4T Assay for Matrix Metallopeptidase 9 (MMP9) Biomarker Activity (AID 2284276). Conditions: primary human bronchial epithelial cells with fibroblasts. The gist of the method: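 Co-culture of human bronchial epithelial cells and dermal fibroblasts dosed for 24 h; MMP-9 quantified by ELISA and fitted upward versus DMSO. Cytotoxicity monitored in parallel cultures by SRB total-protein staining at the biomarker time point.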

Read-out in experiment [11]: Interleukin-8 (IL8), CXCL8 (gene 3576)
Put plainly: BSK_IMphg_IL8: BioMAP Diversity Plus: IMphg Assay for Interleukin-8 (IL8) Biomarker Activity (AID 2284277). Particulars: primary human endothelial cells with macrophages. In outline: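 Co-culture of human venular endothelial cells and macrophages exposed to chemicals for 24 h; IL-8 quantified by ELISA and compared against the DMSO baseline, with SRB total-protein staining in parallel cultures for cytotoxicity.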

Read-out in experiment [12]: Interferon-inducible T-cell alpha chemoattractant (ITAC), CXCL11 (gene 6373)
Put plainly: BSK_BE3C_ITAC: BioMAP Diversity Plus: BE3C Assay for Interferon-inducible T-cell alpha chemoattractant (ITAC) Biomarker Activity (AID 2284279). Particulars: primary human bronchial epithelial cells. In outline:
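Steps: dose human bronchial epithelial cells with chemical; incubate 24 h; measure I-TAC by ELISA; fit endpoint in positive direction against DMSO control. Cytotoxicity was checked in parallel cultures by SRB staining at harvest.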

Read-out in experiment [13]: KRT18 (gene 3875)
Nature of the experiment: BSK_BE3C_Keratin818: BioMAP Diversity Plus: BE3C Assay for Keratin 818 Biomarker Activity (AID 2284282). Particulars: primary human bronchial epithelial cells. In outline: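 Human primary bronchial epithelial cells in the BE3C system were exposed to test chemical for 24 h, then Keratin 8/18 was quantified by ELISA. Activity was fitted in the positive direction against DMSO as negative control and baseline.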

Read-out in experiment [14]: urokinase Plasminogen Activator (uPA), PLAU (gene 5328)
Nature of the experiment: BSK_BF4T_uPA: BioMAP Diversity Plus: BF4T Assay for urokinase Plasminogen Activator (uPA) Biomarker Activity (AID 2284275). Conditions: primary human bronchial epithelial cells with fibroblasts. In outline: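 Co-culture of human bronchial epithelial cells and dermal fibroblasts; uPA quantified by ELISA 24 hours after dosing, fitted relative to DMSO. Parallel SRB total-protein staining assessed overt cytotoxicity.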

Read-out in experiment [15]: Intercellular Adhesion Molecule 1 (ICAM1), ICAM1 (gene 3383)
Put plainly: BSK_BE3C_ICAM1: BioMAP Diversity Plus: BE3C Assay for Intercellular Adhesion Molecule 1 (ICAM1) Biomarker Activity (AID 2284278).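 Note: cell-surface ICAM-1 protein level quantified by ELISA.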 Conditions: primary human bronchial epithelial cells. In outline:
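Primary human bronchial epithelial cells were exposed to compound for 24 h, after which cell-surface ICAM-1 was quantified by ELISA. Activity was fitted in the gain-of-signal direction against DMSO as negative control and baseline.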

Read-out in experiment [16]: Epidermal growth factor receptor (EGFR), EGFR (gene 1956)
Nature of the experiment: BSK_BE3C_EGFR: BioMAP Diversity Plus: BE3C Assay for Epidermal growth factor receptor (EGFR) Biomarker Activity (AID 2284281). Particulars: primary human bronchial epithelial cells. In outline:
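Compound is added to human bronchial epithelial cells, cells incubate 24 h, then EGFR is detected by ELISA. Values reflect positive-direction fitting relative to DMSO.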

Read-out in experiment [17]: Interleukin-8 (IL8), CXCL8 (gene 3576)
Put plainly: BSK_BE3C_IL8: BioMAP Diversity Plus: BE3C Assay for Interleukin-8 (IL8) Biomarker Activity (AID 2284280). Particulars: primary human bronchial epithelial cells. The gist of the method:
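IL-8 signal gain, normalised to DMSO vehicle, was scored after a 24 h chemical exposure of primary human bronchial epithelial cells, with detection by ELISA.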

On to `C=CC(=O)OCC(F)(F)C(F)(F)C(F)(F)C(F)(F)C(F)(F)C(F)(F)C(F)(F)F`, for which the outcome in experiment [1], in [2], in experiment [3], in experiment [4], in [5] and in [6] was inactive. Besides, the outcome in [7], in experiment [8], in [9], in experiment [10], in [11] and in experiment [12] was inactive. In addition, the result in experiment [13] was inactive.

For the molecule `CCc1c(Br)c(Br)c(Br)c(Br)c1Br`, the result in experiment [2], in experiment [4] and in experiment [6] was inactive. Further, the concentration at half-maximal activity (AC50) in [5] is 13.2 µM (active).

Consider `CCCCCCC(C)OC(=O)CCCCC(=O)OC(C)CCCCCC` (stereo not drawn), for which the result in experiment [2], in experiment [4], in experiment [5] and in experiment [6] was inactive.

For `Nc1ccc([N+](=O)[O-])cc1O`, the outcome in experiment [2], in experiment [4], in experiment [5] and in experiment [6] was inactive.

`C=CC(F)(F)C(F)(F)C(F)(F)C(F)(F)C(F)(F)C(F)(F)C(F)(F)C(F)(F)C=C`: the outcome in [1], in [2], in experiment [3], in experiment [4], in experiment [5] and in experiment [6] was inactive. Moreover, the outcome in [7], in [8], in experiment [14], in experiment [10], in [11] and in [15] was inactive. In addition, the outcome in [12] and in experiment [13] was inactive.

On to `CCN(CC)c1ccc2c(C)cc(=O)oc2c1`, for which the result in experiment [2], in experiment [4], in experiment [5] and in [6] was inactive.

As to `O=C(O)C(F)(OC(F)(F)C(F)(OC(F)(F)C(F)(F)C(F)(F)F)C(F)(F)F)C(F)(F)F` (stereo not drawn), the outcome in experiment [1], in experiment [2], in experiment [3], in experiment [4], in experiment [5] and in experiment [6] was inactive. Further, the result in experiment [7], in experiment [8], in [10], in experiment [11], in experiment [15] and in [12] was inactive. Also, the outcome in experiment [16] and in [13] was inactive.

Turning to `CO[Si](OC)(c1ccccc1)c1ccccc1`, the outcome in experiment [2] and in experiment [6] was inactive. Moreover, the AC50 in experiment [4] was 29.4 µM (active); in experiment [5] it was 28.9 µM (active).

In the case of `CCCCCCOC(=O)c1ccccc1O`, the outcome in [15], in experiment [12], in experiment [17], in [16] and in experiment [13] was inactive.

As for `C#C[C@]1(O)CC[C@H]2[C@@H]3CCc4cc(OC)ccc4[C@H]3CC[C@@]21C`, the outcome in experiment [2], in [4] and in experiment [6] was inactive. Moreover, the AC50 in [5] is 20 µM (active).

On to `CC(=O)Nc1ccc(N=Nc2cc(C)ccc2O)cc1`, for which the result in experiment [2], in [4] and in experiment [6] was inactive. In experiment [5], the AC50 is 31 µM (active).

For `Oc1ccc(Nc2ccccc2)cc1`, the result in experiment [2], in [4], in [5] and in experiment [6] was inactive.

On to `CCCCCCCCCCCCCCCC[N+](C)(C)Cc1ccccc1`, for which the AC50 in experiment [2] was 9.35 µM (active); in [4], 5.13 µM (active); in experiment [5], 2.7 µM (active); in [6], 8.14 µM (active).

For `CCc1ccc(C(c2ccc(CC)cc2)C(Cl)Cl)cc1`, the outcome in experiment [2] and in experiment [6] was inactive. Moreover, the figures for the AC50 in experiment [4] and in experiment [5] were 25.7 µM (active) and 8.65 µM (active), respectively.

For `O=C(O)C(F)(F)C(F)(F)C(F)(F)C(F)(F)F`, the outcome in experiment [1], in experiment [2], in experiment [3], in experiment [4], in experiment [5] and in experiment [6] was inactive. Also, the result in [7], in [8], in experiment [10], in [11], in experiment [12] and in experiment [13] was inactive.
